Laboratory results from PubChem BioAssay.
Several values for one entry are separate records, joined by “and”; a condition that tells them apart may be missing. Equal values may be shown once. For part of these data: Results with a measured potency or affinity are listed apart. Where a structure was tested more than once in an assay, its records may differ in their call. Activity calls are given as the source filed them. Unless noted, how the calls were made is not given here.

Experiments:
[1] = antimalarial activity against Dd2 strain (AID 2302;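 active means growth inhibition above 50% at the single 2 µM test dose, taken to imply half-maximal potency below 2 µM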;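 further: 0% = DMSO untreated growth and 100% = chloroquine plus artemisinin killed control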); details: P. falciparum Dd2 in RBCs, LDH growth readout, 72 h; at 2 µM; stronger effect = higher value
[2] = HepG2 cytotoxicity, primary screen, cytotoxicity control for P. falciparum antimalarial project, cell-based, ATP luminescence (AID 2303;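 active means inhibition above 50%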;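 further: 0% = DMSO wells and 100% = digitonin-killed cells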); details: HepG2 viability, 24-48 h, at 10 µM, stronger effect = higher value
[3] = target: L-lactate dehydrogenase (Plasmodium falciparum (isolate CDC / Honduras)) (UniProt Q27743); test: PfLDH activity inhibition – cell lysate, 3D7 strain, counter-screen for P. falciparum growth inhibition project (AID 2304);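 further: 0% = vehicle and 100% = reference inhibitor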; details: P. falciparum 3D7 crude extract, LDH APAD/NBT absorbance; at 2 µM; stronger effect = higher value
[4] = inhibition of 3D7 malaria parasite growth – strain 3D7 (AID 2306);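 further: 0% = DMSO wells and 100% = chloroquine plus artemisinin control wells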; details: P. falciparum 3D7 erythrocytic growth, LDH absorbance, 72 h; at 2 µM; stronger effect = higher value
[5] = target: Calcium-dependent protein kinase 1 (Plasmodium falciparum (isolate 3D7)) (UniProt P62344); test: PfCDPK1 kinase inhibitors, biochemical, TCAMS library (AID 1159585; cut-off not given, nearly all actives have IC50 up to about 0.98 µM;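 further: inhibitors leave more ATP so luminescence rises with inhibition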); details: recombinant PfCDPK1, Kinase-Glo ATP depletion luminescence
[6] = target: Plasmodium falciparum protein kinase 6 (PK6, PF3D7_1337100) (UniProt Q8IDW1); test: PfPK6 kinase inhibitors, biochemical, TCAMS library (AID 1159586); details: recombinant PfPK6, Kinase-Glo ATP depletion luminescence
[7] = target: Protein kinase 7 (PK7), Plasmodium falciparum 3D7 (PF3D7_0213400) (UniProt Q7YTF7); test: inhibition of Plasmodium PK7 catalytic activity – biochemical, TCAMS antimalarial set, Kinase-Glo luminescence (AID 1159587); details: recombinant PfPK7, Kinase-Glo ATP depletion luminescence
[8] = target: Calcium-dependent protein kinase 4 (Plasmodium falciparum (isolate 3D7)) (UniProt Q8IBS5); test: PfCDPK4 kinase inhibitors, biochemical, TCAMS library (AID 1159588; cut-off not given, nearly all actives have IC50 up to about 0.91 µM); details: recombinant PfCDPK4, Kinase-Glo ATP depletion luminescence
Chain of Calcium-dependent protein kinase 4 (Plasmodium falciparum (isolate 3D7)) (Q8IBS5 whole entry, looked up): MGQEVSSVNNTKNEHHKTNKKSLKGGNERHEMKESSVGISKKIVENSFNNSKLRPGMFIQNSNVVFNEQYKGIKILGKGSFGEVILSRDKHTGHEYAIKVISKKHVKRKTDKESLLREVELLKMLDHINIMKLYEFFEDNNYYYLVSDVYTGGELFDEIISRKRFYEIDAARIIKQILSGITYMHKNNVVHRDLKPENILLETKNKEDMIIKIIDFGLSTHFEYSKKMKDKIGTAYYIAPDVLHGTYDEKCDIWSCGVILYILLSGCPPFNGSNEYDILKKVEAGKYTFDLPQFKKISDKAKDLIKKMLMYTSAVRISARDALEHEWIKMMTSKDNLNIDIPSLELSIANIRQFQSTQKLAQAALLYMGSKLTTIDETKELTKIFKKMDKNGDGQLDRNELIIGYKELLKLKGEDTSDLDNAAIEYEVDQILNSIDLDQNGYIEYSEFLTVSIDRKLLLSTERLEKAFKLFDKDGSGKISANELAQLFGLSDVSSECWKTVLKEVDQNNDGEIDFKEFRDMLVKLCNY

Chain of L-lactate dehydrogenase (Plasmodium falciparum (isolate CDC / Honduras)) (Q27743 whole entry, looked up): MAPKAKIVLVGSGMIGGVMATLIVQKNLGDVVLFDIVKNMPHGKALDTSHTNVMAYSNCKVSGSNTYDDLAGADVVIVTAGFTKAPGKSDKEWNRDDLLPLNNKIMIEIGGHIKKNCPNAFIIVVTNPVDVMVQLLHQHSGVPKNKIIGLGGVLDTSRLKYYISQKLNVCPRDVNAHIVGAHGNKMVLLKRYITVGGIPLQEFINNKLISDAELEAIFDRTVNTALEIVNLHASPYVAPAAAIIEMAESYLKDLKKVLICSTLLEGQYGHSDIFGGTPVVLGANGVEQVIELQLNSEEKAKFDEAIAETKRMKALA
Chain of Protein kinase 7 (PK7), Plasmodium falciparum 3D7 (PF3D7_0213400) (Q7YTF7 1-343): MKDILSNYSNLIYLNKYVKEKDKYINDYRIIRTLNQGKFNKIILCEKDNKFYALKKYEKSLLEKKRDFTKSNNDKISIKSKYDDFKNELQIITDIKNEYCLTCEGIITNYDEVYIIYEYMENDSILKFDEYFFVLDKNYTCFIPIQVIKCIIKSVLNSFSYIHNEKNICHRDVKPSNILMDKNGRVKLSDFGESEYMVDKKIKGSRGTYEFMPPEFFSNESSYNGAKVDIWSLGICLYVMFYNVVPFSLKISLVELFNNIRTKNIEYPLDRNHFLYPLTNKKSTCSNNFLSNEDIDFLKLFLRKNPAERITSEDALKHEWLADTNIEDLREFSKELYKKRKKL
Chain of Calcium-dependent protein kinase 1 (Plasmodium falciparum (isolate 3D7)) (P62344 whole entry, looked up): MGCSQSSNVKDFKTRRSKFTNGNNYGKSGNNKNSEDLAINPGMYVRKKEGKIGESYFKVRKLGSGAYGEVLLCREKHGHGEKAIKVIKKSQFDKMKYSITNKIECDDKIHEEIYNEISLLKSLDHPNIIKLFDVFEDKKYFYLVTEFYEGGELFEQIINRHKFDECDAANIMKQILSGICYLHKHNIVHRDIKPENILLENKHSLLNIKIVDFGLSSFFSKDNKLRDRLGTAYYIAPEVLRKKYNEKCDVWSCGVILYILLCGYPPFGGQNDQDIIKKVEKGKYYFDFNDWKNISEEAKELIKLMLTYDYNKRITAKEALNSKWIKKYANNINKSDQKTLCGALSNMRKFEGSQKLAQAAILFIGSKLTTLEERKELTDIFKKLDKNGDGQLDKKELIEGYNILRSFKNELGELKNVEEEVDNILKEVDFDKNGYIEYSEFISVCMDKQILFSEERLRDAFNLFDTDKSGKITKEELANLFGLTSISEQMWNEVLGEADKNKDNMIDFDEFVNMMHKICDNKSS
Chain of Plasmodium falciparum protein kinase 6 (PK6, PF3D7_1337100) (Q8IDW1 1-305): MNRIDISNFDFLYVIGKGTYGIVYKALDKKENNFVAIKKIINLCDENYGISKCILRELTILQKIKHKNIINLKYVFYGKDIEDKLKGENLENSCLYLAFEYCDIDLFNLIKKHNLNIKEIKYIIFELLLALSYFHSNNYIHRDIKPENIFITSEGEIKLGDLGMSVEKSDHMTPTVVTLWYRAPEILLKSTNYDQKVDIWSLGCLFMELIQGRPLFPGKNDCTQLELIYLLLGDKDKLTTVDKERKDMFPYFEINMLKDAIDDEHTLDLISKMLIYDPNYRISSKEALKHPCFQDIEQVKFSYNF

| SMILES | growth inhibition [1] | inhibition [2] | inhibition [3] | growth inhibition [4] | outcome [5] | outcome [6] | outcome [7] | outcome [8] |
| --- | --- | --- | --- | --- | --- | --- | --- | --- |
| O=C(/C=C/c1cccc(F)c1)NC1CCC(CN2CCC(c3c[nH]c4ccccc34)CC2)CC1 (configuration not stated) | 31% (inactive) and 28% (inactive) | 39% (inactive) and 35% (inactive) | -1% (inactive) and 0% (inactive) | 98% (active) and 99% (active) | inactive | inactive | inactive | inactive |
| O=C(/C=C/c1ccc(Cl)c(Cl)c1)N1CCC(CN2CCC(c3cn(CC(=O)N4CCCCC4)c4ccccc34)CC2)CC1 | 65% (active) | 52% (active) | -2% (inactive) | 100% (active) | inactive | inactive | inactive | inactive |
| COc1ccccc1CC(C)NCC(O)c1cccc(Cl)c1 (configuration not stated) | 98% (active) | 13% (inactive) | -6% (inactive) | 97% (active) | inactive | inactive | inactive | inactive |
| CC1CN=C(Nc2ncc(Cl)cc2Cl)N1 (configuration not stated) | 3% (inactive) | 2% (inactive) | 7% (inactive) | 99% (active) | inactive | inactive | inactive | inactive |
| Cc1cc(-c2ncc[nH]2)ccc1-c1ccc(C(=O)N2CCc3cc4c(cc32)C2(CCN(C)CC2)CO4)cc1 | 98% (active) | 32% (inactive) | 0% (inactive) | 101% (active) | inactive | inactive | inactive | inactive |
| O=C(/C=C/c1ccc(Cl)c(Cl)c1)Nc1cccc(CN2CCC(c3c[nH]c4ccc(O)cc34)CC2)c1 | 90% (active) | 11% (inactive) | 0% (inactive) | 101% (active) | inactive | inactive | inactive | inactive |
| CN(c1ccc(NC(=O)CCOc2ccccc2)cc1)C1CCN(Cc2cccc(O)c2)CC1 | -1% (inactive) | 18% (inactive) | 3% (inactive) | 89% (active) | inactive | inactive | inactive | inactive |
| CC[C@H]1CN2CC[C@@H]1C[C@H]2[C@H](O)c1cc(N2CCCC(C)(C)C2)nc2ccc(OC)cc12 | 72% (active) | 25% (inactive) | 3% (inactive) | 101% (active) | inactive | inactive | inactive | inactive |
| Cc1cc(NC(=O)[C@H](CC(C)C)Nc2ccc(C#N)c3ccccc23)ccc1F | 88% (active) | 35% (inactive) | 3% (inactive) | 95% (active) | inactive | inactive | inactive | inactive |
| O=C(/C=C/c1ccc(Cl)cc1)NC1CCC(CN2CCC(c3c[nH]c4ccccc34)CC2)CC1 (configuration not stated) | 67% (active) and 90% (active) | 39% (inactive) and 40% (inactive) | -6% (inactive) and 4% (inactive) | 99% (active) and 100% (active) | inactive | inactive | inactive | inactive |
| CC[C@H]1CN2CC[C@H]1C[C@H]2[C@H](O)c1cc(N2CCC3CCCCC3C2)nc2ccc(OC)cc12 (some centres not stated) | 99% (active) | 50% (active) | -4% (inactive) | 100% (active) | inactive | inactive | inactive | inactive |
| Cc1[nH]c2ccc(O)cc2c1C1CCN(CC2CCN(C(=O)/C=C/c3ccc(Cl)c(Cl)c3)CC2)CC1 | 99% (active) | 23% (inactive) | -13% (inactive) | 99% (active) | inactive | inactive | inactive | inactive |
| O=C(C=C1c2ccccc2-c2ccccc21)NC1CCC(CN2CCC(c3c[nH]c4ccccc34)CC2)CC1 (configuration not stated) | 64% (active) and 67% (active) | 21% (inactive) and 54% (active) | 4% (inactive) and 1% (inactive) | 102% (active) and 99% (active) | inactive | inactive | inactive | inactive |
| O=C(Cc1cc(=O)oc2cc(O)ccc12)N1CCC(CN2CCC(c3c[nH]c4ccccc34)CC2)CC1 | -11% (inactive) | 1% (inactive) | 3% (inactive) | 94% (active) | inactive | inactive | inactive | inactive |
| COc1cc(CN2CCN(c3ccnc(N(C)C4CCN(C)CC4)n3)CC2)cc(Cl)c1O | 63% (active) | 11% (inactive) | -5% (inactive) | 94% (active) | inactive | inactive | inactive | inactive |
| O=C(/C=C/c1ccc(Cl)c(Cl)c1)NC1CCC(N2CCC(c3c[nH]c4ccc(O)cc34)CC2)CC1 (configuration not stated) | 16% (inactive) | 10% (inactive) | -9% (inactive) | 97% (active) | inactive | inactive | inactive | inactive |
| COc1cccc(CN2CCC(CCOC(c3ccccc3)c3ccccc3)CC2)c1O | 99% (active) | 33% (inactive) | 3% (inactive) | 97% (active) | inactive | inactive | inactive | inactive |
| O=C(NCc1ccc(S(=O)(=O)N2CCC(CN3CCC(c4c[nH]c5ccccc45)CC3)CC2)s1)c1ccccc1 | 21% (inactive) | 32% (inactive) | 5% (inactive) | 92% (active) | inactive | inactive | inactive | inactive |
| CS(=O)(=O)Nc1ccc2c(C3CCN(CC4CCN(C(=O)/C=C/c5ccc(Cl)c(Cl)c5)CC4)CC3)c[nH]c2c1 | 70% (active) | 28% (inactive) | -3% (inactive) | 99% (active) | inactive | inactive | inactive | inactive |
| C[C@@H](NC(C)(C)C)[C@H](O)c1ccc(Cl)c(C(F)(F)F)c1 | 97% (active) | -1% (inactive) | -6% (inactive) | 97% (active) | inactive | inactive | inactive | inactive |

| SMILES | growth inhibition [1] | inhibition [2] | inhibition [3] | growth inhibition [4] | outcome [5] | outcome [6] | outcome [7] | outcome [8] |
| --- | --- | --- | --- | --- | --- | --- | --- | --- |
| Oc1ccc(Cl)cc1CN1CCC(CCOC(c2ccccc2)c2ccccc2)CC1 | 99% (active) | 14% (inactive) | 4% (inactive) | 98% (active) | inactive | inactive | inactive | inactive |
| CN(c1cc(NC(=O)c2ccccc2)ccn1)C1CCN(Cc2cccc(F)c2)CC1 | 94% (active) | -6% (inactive) | -3% (inactive) | 92% (active) | inactive | inactive | inactive | inactive |
| CCOC(C(=O)OCCN(C(C)C)C(C)C)(c1ccccc1)c1ccccc1 | 4% (inactive) | 4% (inactive) | -2% (inactive) | 97% (active) | inactive | inactive | inactive | inactive |
| O=C(NC1CCC(CN2CCC(c3c[nH]c4ccccc34)CC2)CC1)c1cnn(-c2ccccc2)c1-c1ccccc1Cl (configuration not stated) | 11% (inactive) | 66% (active) | -6% (inactive) | 95% (active) | inactive | inactive | inactive | inactive |
| COC(=O)c1ccc(CC(C)NCC(O)c2cccc(C(F)(F)F)c2)c(OC)c1 (configuration not stated) | 98% (active) | 5% (inactive) | 7% (inactive) | 100% (active) | inactive | inactive | inactive | inactive |
| CCCCCc1cc(O)c2c(c1)OC(C)(C)CC2C1=CCN(Cc2ccccc2)CC1 (configuration not stated) | 79% (active) | 15% (inactive) | -5% (inactive) | 99% (active) | inactive | inactive | inactive | inactive |
| CCCCCSc1cc(O)c(C(CNC)C(C)C)cc1OC (configuration not stated) | 99% (active) | 5% (inactive) | -4% (inactive) | 100% (active) | inactive | inactive | inactive | inactive |
| COc1ccc(NC(=S)NC(NC(=O)CF)C(Cl)(Cl)Cl)cc1[N+](=O)[O-] (configuration not stated) | -4% (inactive) | 66% (active) | 0% (inactive) | 97% (active) | inactive | inactive | inactive | inactive |
| CC(=O)C1(c2ccccc2)CCN(CCC2(c3ccc(Cl)c(Cl)c3)CN(C(=O)C3CCCC3)CCO2)CC1 (configuration not stated) | 70% (active) | 11% (inactive) | 1% (inactive) | 88% (active) | inactive | inactive | inactive | inactive |
| CCOC(=O)c1c(C)n(C2CCCCC2)c2cc(Br)c(O)cc12 | 71% (active) | 1% (inactive) | -3% (inactive) | 98% (active) | inactive | inactive | inactive | inactive |
| COc1cc2c(c(OC)c1OC)C[C@H]1c3c(cc4c(c3-2)OCO4)CCN1C | 30% (inactive) | 7% (inactive) | -1% (inactive) | 84% (active) | inactive | inactive | inactive | inactive |
| O=C(/C=C/c1ccc2ccccc2c1)NC1CCC(CN2CCC(c3c[nH]c4ccccc34)CC2)CC1 (configuration not stated) | 88% (active) | 28% (inactive) | 4% (inactive) | 100% (active) | inactive | inactive | inactive | inactive |
| CC(C)CNCc1cccc(-c2cccc(CN(C(=O)Nc3ccccc3)C3CCN(Cc4ccccc4)CC3)c2)c1 | 89% (active) | 31% (inactive) | 3% (inactive) | 102% (active) | inactive | inactive | inactive | inactive |
| Cc1[nH]c2ccccc2c1C1=CCN(CCCCCNC(=O)/C=C/c2ccc(Cl)c(Cl)c2)CC1 | 89% (active) | 28% (inactive) | -1% (inactive) | 97% (active) | inactive | inactive | inactive | inactive |
| NCc1cccc(-c2cccc(CN(C(=O)Nc3ccccc3)C3CCN(Cc4ccccc4)CC3)c2)c1 | 8% (inactive) | 3% (inactive) | -2% (inactive) | 99% (active) | inactive | inactive | inactive | inactive |
| COc1ccc(CN2CCN(CCOC(c3ccccc3)c3ccc(Cl)cc3)CC2)c(O)c1 (configuration not stated) | 98% (active) | 12% (inactive) | 0% (inactive) | 99% (active) | inactive | inactive | inactive | inactive |
| C/C=C1\CN2CC[C@H]1C[C@H]2[C@H](O)c1ccnc2ccc(OC)cc12 | 45% (inactive) and 61% (active) | -12% (inactive) and -9% (inactive) | 4% (inactive) and -10% (inactive) | 102% (active) and 99% (active) | inactive | inactive | inactive | inactive |
| c1ccc(C(OCCC2CCN(Cc3cccc4cccnc34)CC2)c2ccccc2)cc1 | 99% (active) | 9% (inactive) | 0% (inactive) | 99% (active) | inactive | inactive | inactive | inactive |
| CC(=O)Nc1ccc(OCCN(CC(C)(C)C)c2ccc(C#N)c(C(F)(F)F)c2)c(Cl)c1 | 93% (active) | -6% (inactive) | -1% (inactive) | 87% (active) | inactive | inactive | inactive | inactive |
